Screens from PubChem BioAssay.
G9a block: blocks human histone lysine methyltransferase G9a | Q96KQ7 | G9a H3K9 monomethylation, AlphaScreen, 2 h | Potency, µM (highest dose often 102 µM), most hits filed as inhibitors | actives 8.8% (n = 350,000) | AID 504332; also: nearly all actives have a fitted effect of over 75% in size
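G9a (20 nM) was preincubated 15 min with compound, then reacted 2 h at room temperature with 500 nM biotin-H3K9 peptide and 20 µM SAM. Monomethyl-H3K9 detected by AlphaScreen using anti-H3K9me1 antibody.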
BAZ2B inh: blocks human BAZ2B; Q9UIF8; AlphaScreen BAZ2B-H3K14Ac peptide displacement; Potency, µM (top dose mostly 114 µM), actives largely listed as inhibitors; actives 4.4% (n = 360,000); also: nearly all actives have a fitted effect of over 60% in size
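AlphaScreen displacement of biotin-H3(5-23)K14Ac peptide (50 nM final) from BAZ2B (50 nM final) in PBS pH 7.4, 0.01% Tween-20; complex preformed 30 min RT, then compounds (top 110 uM) 30 min RT, beads 20 min dark.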
JMJD2A Tudor: blocks the human JMJD2A Tudor domain | O75164 | AlphaScreen JMJD2A-Tudor / H3K4me3 peptide binding | Potency, µM (highest dose often 114 µM), usual class: inhibitors | actives 4.4% (n = 390,000); also: nearly all actives have a fitted effect of over 50% in size
ALOX12 inh: inhibitors of human 12S-lipoxygenase ALOX12; actives 1.1% (n = 580,000); purified 12hLO, xylenol orange hydroperoxide absorbance; Potency, µM (highest dose often 108 µM), most hits filed as inhibitors; AID 1671190; P18054
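Hydroperoxide product was detected by ferrous iron/xylenol orange as the 573 to 405 nm absorbance ratio. Arachidonic acid at 40 uM (final) was turned over for 30 min at room temperature by 150 nM human 12hLO, pH 7.0 Hepes buffer, after 15 min compound preincubation.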
PLK1 PBD block: blocks phosphopeptide binding to human PLK1 polo-box domain. P53350. actives 2.8% (n = 360,000). Plk1 PBD binding of FITC phosphopeptide, fluorescence polarization. AID 720504. Potency, µM, hits mostly inhibitors; also: series mostly up to about 57 µM; nearly all actives have a fitted effect of over 65% in size
Target sequence (P53350 whole entry, looked up, the tested form may be a part): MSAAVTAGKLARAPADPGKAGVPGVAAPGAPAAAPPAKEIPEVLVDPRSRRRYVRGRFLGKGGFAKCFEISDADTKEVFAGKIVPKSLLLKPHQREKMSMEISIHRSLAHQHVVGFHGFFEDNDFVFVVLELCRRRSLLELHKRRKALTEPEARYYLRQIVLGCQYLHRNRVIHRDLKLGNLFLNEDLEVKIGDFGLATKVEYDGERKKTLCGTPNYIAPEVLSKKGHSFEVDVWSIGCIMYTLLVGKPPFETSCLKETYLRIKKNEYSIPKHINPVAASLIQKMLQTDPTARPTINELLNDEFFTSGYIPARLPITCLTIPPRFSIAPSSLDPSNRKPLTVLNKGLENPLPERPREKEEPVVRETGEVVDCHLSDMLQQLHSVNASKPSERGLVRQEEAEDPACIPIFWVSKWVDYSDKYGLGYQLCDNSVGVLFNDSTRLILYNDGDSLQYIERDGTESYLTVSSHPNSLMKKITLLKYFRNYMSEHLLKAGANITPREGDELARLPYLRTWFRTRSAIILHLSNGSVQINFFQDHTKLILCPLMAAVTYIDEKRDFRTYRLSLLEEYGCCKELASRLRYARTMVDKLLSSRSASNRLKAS
HP1b chromo inh: blocks HP1-beta chromodomain binding to methylated histone tails. Potency, µM (series often up to 114 µM), most hits filed as inhibitors. P83916. actives 0.56% (n = 390,000). AlphaScreen HP1-beta / biotin-H3K9me3 peptide binding; also: nearly all actives have a fitted effect of over 70% in size
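HP1-beta protein (50 nM final) preincubated 30 min at room temperature with biotinylated H3(1-18)K9me3 peptide (50 nM) in PBS pH 7.4, 0.01% Tween-20, then compound added for 30 min. AlphaScreen streptavidin donor/nickel chelate acceptor beads (10 ug/mL final), 30 min dark, luminescence read.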
Each line names hits and unclear results; the compound was inactive in the other large screens. Hits are enriched below; roughly 9% of the tested compounds scored in any of these assays. Calls follow the shape of the dose curve; as a rule, active = well fitted curve in the direction sought with a large enough effect; inconclusive = small, poorly fitted or top-dose-only effect, or another doubt; inactive = no such curve, though single readings can be large; an effect the other way counts as inactive or inconclusive.

CCOC(=O)C1=C(COC(=O)/C=C/c2ccc(C)o2)NC(=O)NC1C (stereo not given)	G9a block inconclusive, ALOX12 inh inconclusive
Cc1cccc(NC(=S)NCCO)c1C	none
COc1cc2nc(N3CCN(c4cc(C)ccc4C)CC3)nc(N)c2cc1OC	G9a block 50µM, BAZ2B inh 50µM, JMJD2A Tudor inconclusive, ALOX12 inh inconclusive
NC(=S)NNc1cc(Cl)cc(Cl)c1	G9a block inconclusive, JMJD2A Tudor 35.5µM, ALOX12 inh inconclusive
O=C(NC1(C(F)(F)F)Oc2ccccc2O1)N1CCCC1	G9a block 6.3µM, JMJD2A Tudor inconclusive, ALOX12 inh inconclusive
COC(=O)C1=C(CSc2nc3c(cc2C#N)CN(C)CC3)OC(N)=C(C#N)C1c1ccccc1F (stereo not given)	G9a block 14µM, BAZ2B inh inconclusive, JMJD2A Tudor inconclusive (no result: ALOX12 inh)
CC1(C)Cc2c(C#N)c(NCCO)nc(-c3ccco3)c2CO1	G9a block 39.8µM, ALOX12 inh inconclusive
Cc1ccc(/C=C/C(=O)Nc2ccc(Oc3ccccc3)cc2)o1	G9a block 11.2µM, BAZ2B inh inconclusive, ALOX12 inh 15.8µM, HP1b chromo inh inconclusive
CCCCCC(=O)Nc1cc(S(=O)(=O)N2CCCCC2)ccc1N1CCOCC1	none
CCN(CC)Cc1nc(C2(O)CCN(Cc3ccc(OC)cc3)CC2)cs1	none (no result: G9a block, BAZ2B inh, JMJD2A Tudor, PLK1 PBD block, HP1b chromo inh)
O=C1NC[C@H](CCCCN2CCN(CCc3ccccc3)C(=O)C2=O)N(Cc2ccccc2)C1=O	none (no result: G9a block, BAZ2B inh, JMJD2A Tudor, HP1b chromo inh)
COc1cc([N+](=O)[O-])ccc1NC(=S)NNC(=O)c1ccc2c(c1)OCO2	G9a block 8.9µM, BAZ2B inh inconclusive, JMJD2A Tudor 50µM, PLK1 PBD block inconclusive, HP1b chromo inh inconclusive
COCCCNC(=O)C(=O)C1C(=O)Nc2ccccc21 (stereo not given)	G9a block 40µM
CCCOc1ccc(C[N+](C)(C)C)cc1C[N+](C)(C)C	ALOX12 inh 63µM (no result: G9a block, BAZ2B inh, JMJD2A Tudor, PLK1 PBD block, HP1b chromo inh)
CC1(C)OC2CC(=O)OCC23C1CC(=O)C1(C)C3CCC2(C)C(c3ccoc3)OC(=O)C3OC321 (stereo not given)	none (no result: G9a block, BAZ2B inh, JMJD2A Tudor, PLK1 PBD block, HP1b chromo inh)
COc1cc(OC)cc(C(=O)N2CCC(N3CCN(c4ccccc4OC)CC3)CC2)c1	G9a block 7.94µM, BAZ2B inh 50.1µM, JMJD2A Tudor 1.12µM, ALOX12 inh inconclusive, HP1b chromo inh inconclusive
N#Cc1ccc(C(=O)NN2C(=O)NC3(CCCCC3)C2=O)cc1	G9a block 56.2µM
O=S(=O)(c1ccccc1)N1CCC(N2CCCCCC2)CC1	G9a block inconclusive, BAZ2B inh inconclusive, JMJD2A Tudor 3.98µM, ALOX12 inh 4.47µM, HP1b chromo inh inconclusive
Cn1c(SCC(=O)c2ccccc2)nnc1-c1cccc(N)c1	PLK1 PBD block 24µM
O=C(Nc1nnc(-c2ccc3c(c2)CCCC3)o1)c1ccc(Cl)cc1Cl	JMJD2A Tudor inconclusive, PLK1 PBD block 21µM
CCN(C(=O)COC(=O)c1ccc(Cl)c(N)c1)C1CCS(=O)(=O)C1 (stereo not given)	none
O=C(CCCn1c(SCC(=O)c2ccc(O)c(O)c2)nc2ccccc2c1=O)NCC1CCCO1 (stereo not given)	G9a block 35µM, BAZ2B inh inconclusive, JMJD2A Tudor 32µM, ALOX12 inh 1.8µM
COc1cccc(/C=N/NC(=O)C(=O)NCc2cccnc2)c1OC	none
COc1ccc(OC)c(-c2cc(C3CCN(c4ncccc4[N+](=O)[O-])CC3)[nH]n2)c1	G9a block 35µM, BAZ2B inh 13µM, JMJD2A Tudor 25µM, HP1b chromo inh inconclusive
Oc1ccc(C(c2nnnn2C2CCCC2)N2CCc3ccccc3C2)cc1 (stereo not given)	G9a block 4.5µM, BAZ2B inh 56µM, ALOX12 inh inconclusive, PLK1 PBD block 24µM
Cc1ccc(N/N=C/c2ccc(C)s2)cc1	ALOX12 inh 56.2µM (no result: G9a block, BAZ2B inh, JMJD2A Tudor, PLK1 PBD block, HP1b chromo inh)
Cc1ccc(-c2nnc3ccc(SC(C)C(=O)O)nn23)cc1 (stereo not given)	G9a block 3.5µM, JMJD2A Tudor 40µM, ALOX12 inh 32µM, PLK1 PBD block inconclusive, HP1b chromo inh inconclusive
COc1ccc(N2CCN(C(=O)c3ccc(-n4nc(C)cc4C)cc3)CC2)cc1	G9a block inconclusive
COc1ccc(CNC(=O)C2CCCN2C)cc1OC (stereo not given)	none
